# Data taken from PubChem BioAssay (NCI).
# Several values for one entry are separate records, joined by “and”; a condition that tells them apart may be missing. Identical values can stand only once. Compounds without any hit were thinned out: in the full panel of roughly 79,000, 15% have a hit. Unmarked numbers belong to inactive results. Activity calls are given as the source filed them. No stated cut-off is given here; in the data, active means growth inhibition above about 70%; inactive means the rest.
# Legend:
# [1] = NCI Yeast Anticancer Drug Screen. Data for the rad50 strain (AID 155);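 further: 0% = growth of vehicle-only cultures of the same strain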; settings: S. cerevisiae rad50 strain growth inhibition, hits give high values; at 50.0 µM unless noted
# How it was run: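 Growth of the mutant yeast was measured after compound exposure and referenced to vehicle-treated cultures.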
# [2] = NCI Yeast Anticancer Drug Screen. Data for the mec2-1 strain (AID 157); settings: S. cerevisiae mec2-1 strain, hits give high values; at 50.0 µM unless noted
# How it was run: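 Cells of the genetically defined mec2-1 yeast strain are incubated with test compound. Inhibition of growth is calculated against vehicle-treated controls.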
# [3] = NCI Yeast Anticancer Drug Screen. Data for the sgs1 mgt1 strain (AID 161);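 further: 0% = growth of cultures given vehicle only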; settings: S. cerevisiae sgs1 mgt1 strain, hits give high values; at 50.0 µM unless noted
# How it was run: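 Test agents were incubated with a DNA-repair-mutant yeast strain. Growth was then read and compared against vehicle-treated controls.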
# [4] = NCI Yeast Anticancer Drug Screen. Data for the cln2 rad14 strain (AID 165);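 further: 0% = growth equal to vehicle treated cultures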; settings: S. cerevisiae cln2 rad14 strain, hits give high values; at 50.0 µM unless noted
# How it was run: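 The screen exposed genetically defined yeast (cln2 rad14) to test compounds and scored growth inhibition relative to vehicle-treated controls.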
# [5] = NCI Yeast Anticancer Drug Screen. Data for the bub3 strain (AID 167); settings: S. cerevisiae bub3 mutant strain, hits give high values; at 50.0 µM unless noted
# How it was run: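 Whole-cell yeast assay. The mutant strain was incubated with compounds, and growth inhibition was determined by comparison with vehicle-treated cells.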
# [6] = NCI Yeast Anticancer Drug Screen. Data for the mlh1 rad18 strain (AID 175); settings: S. cerevisiae mlh1 rad18 strain growth inhibition, hits give high values; at 50.0 µM unless noted
# How it was run: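 Compound-treated yeast growth, normalised to vehicle controls. Strain bears defined DNA repair mutations.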
Structure (SMILES),growth inhibition [1],growth inhibition [2],growth inhibition [3],growth inhibition [4],growth inhibition [5],growth inhibition [6]
CCN(CC)CCN=Cc1ccccc1OC,15.9%,-29.5%,-3.85%,3.15%,11.3%,15.2%
CCOC(=O)C(=O)C(NC(=O)Cc1ccccc1)C(=O)OCC (stereo unspecified),27.2%,-8.55%,1.85%,-15.8%,-0.25%,17.1%
ClCCCN(CCCCl)c1ccc(C=Nc2cccc(Cl)c2)c(Cl)c1,91.1% (active),76.6% (active),95.5% (active),85.2% (active),81.5% (active),93.5% (active)
O=C(CO[N+](=O)[O-])OC/C=C/c1ccccc1,-4.25%,5.35%,-2%,-0.65%,2.55%,8.6%
CNC(=S)NCOCCOC(C)=O,6.75%,22.1%,15.2%,-26.9%,0.75%,3.45%
Cc1ccc(NCC(=O)N2CC(=O)Nc3ccccc32)c(C)c1,-26.2%,-39.1%,-43.8%,-3.4%,-27.7%,-31.3%
O=Cc1ccc(OC(=O)Nc2ccc([N+](=O)[O-])cc2)cc1,2.65%,45%,33.4%,-2.7%,46.6%,47.4%
COC(=O)Nc1ccc(Cc2ccc(NC(=O)OC)cc2)cc1,26.1%,7.35%,27.5%,15.7%,33.5%,29.6%
C=C(C)CC(=O)O.CC(=O)[CH-]C(C)=O.CC(=O)[CH-]C(C)=O.CC(=O)[CH-]C(C)=O.[Zn+2].[Zn],30.2%,10.8%,16.2%,6.8%,-0.85%,21.1%
O=C(O)/C=C/c1ccc(OS(=O)(=O)O)cc1,-12.6%,-31.4%,-14.9%,7.8%,-9.8%,-7.4%
CC(=O)Oc1ccc2c(c1)[nH]c1c3ccc(OC(C)=O)cc3oc(=O)c21,-21.4%,-26.9%,-8.05%,5.8%,-2.85%,-13.7%
CC[N+](CC)(CC)CCOC(=O)c1cc(OC)c(OC)c(OC)c1,-16.4%,-20.4%,-2.35%,15.4%,4.1%,-0.6%
CCCCC1(CC)COC(C)(CC)OC1 (stereo unspecified),29.4%,15.7%,5.3%,-26.6%,-19.4%,17.5%
Cc1ccc([N+](=O)[O-])cc1NS(=O)(=O)c1cc(Cl)c(Cl)cc1Cl,19.8%,36.6%,49.2%,-8.5%,1.2%,61.2%
CC(=O)NC1=NC(=O)/C(=C/c2ccc3c(c2)OCO3)N1C,4.7%,2.85%,-3.3%,3%,5.5%,10.9%
O=C(NCCS)C(=O)NCCS,-1.55%,7.9%,3.65%,9.7%,-12.7%,-10.2%
COc1ccc(C2(OC)Oc3cc(OC)ccc3-c3nc4ccccc4nc32)cc1 (stereo unspecified),23.4%,1.25%,-4.15%,11.6%,4.3%,0.4%
Cc1nc2ccccc2c2ccc([N+](=O)[O-])cc12,13.5%,4.45%,0.25%,-31.1%,-4.6%,12.3%
CC(=O)OCCOc1ccc2c(c1)OCO2,3.2%,-1.2%,4.95%,-23.6%,-1.75%,30.7%
COC(=O)C1CCC(=O)N1Cc1cccs1 (stereo unspecified),-22.9%,-1.7%,-11.1%,22.1%,3.55%,-13.2%
O=S1(=O)C(=C(c2ccccc2)c2ccccc2)S(=O)(=O)c2ccccc21,39.7%,13.3%,13.9%,23.9%,-6.55%,29.1%

Structure (SMILES),growth inhibition [1],growth inhibition [2],growth inhibition [3],growth inhibition [4],growth inhibition [5],growth inhibition [6]
O=C1CN(c2cccc(C(F)(F)F)c2)C(=O)CN1/N=C/c1cccnc1,-28.4%,-5.2%,10.8%,-4.35%,27.9%,-8.45%
CCCC(C)C(=O)OC(CC)CC (stereo unspecified),31.4%,1.55%,13.1%,-18.2%,5.65%,11.4%
Cc1[nH]n(C(N)=S)c(=O)c1N=Nc1ccc([N+](=O)[O-])cc1Cl,57.8%,6%,66.2%,-46.5%,1.5%,53.2%
O=C(NC1(Sc2ccccc2)CC1)c1ccc(Cl)cc1,17.8%,6.8%,8.9%,20.6%,13.8%,18.9%
O=C1C(Br)=C[C@H]2C3C=CC(Br)(C3=O)[C@@H]12 (stereo partly specified),20.8%,14.9%,14.9%,25.2%,15.6%,23.6%
O=CNc1cccnc1C1OCCO1,4.85%,5.85%,2%,-13.3%,-4.75%,7.65%
Brc1ccccc1C#Cc1ccccc1Br,0.7%,-4.6%,16.3%,-1.25%,10.1%,19.1%
O=c1[nH]c2cc(Cl)ccc2nc1/C(=N\O)C(O)c1ccc([N+](=O)[O-])cc1 (stereo unspecified),8%,14.2%,-21.2%,-24.6%,-17.2%,-5%
Cc1cc(C)c(C(=O)Cc2ccccc2)c(C)c1,18.4%,15.6%,20.2%,12.4%,11.4%,9.45%
NC(=O)N/N=C/c1ccc([N+](=O)[O-])cc1,7.35%,-2.6%,-6.55%,-24.1%,15.9%,-4.2%
COC(=O)C1Cc2c([nH]c3ccccc23)C=N1 (stereo unspecified),65.3%,31.2%,55%,45.5%,14.8%,62.6%
Nc1ccc(NC(=O)Nc2ccccc2)cc1,5.65%,-19.2%,-0.7%,-32.4%,-22.3%,-15.1%
CC(=O)OCC1C2C=CC(C2)C1COC(C)=O (stereo unspecified),2.2%,-4.8%,-5.1%,-47.1%,-2.9%,2.1%
CCC(=O)OC(C)COc1ccccc1 (stereo unspecified),-6.2%,3.25%,-3.9%,-43.5%,-5.8%,-10.4%
CCOC(=O)C(=CNC(=S)N=Nc1c(O)[nH]c2ccccc12)C(=O)OCC,-58.4%,-69.2%,-45%,2.85%,-36.9%,-25.8%
OCCN1CCN=C1Cc1ccccc1,4.75%,11.9%,8.05%,14.2%,-2.1%,29.4%
CC1(C)OCC2OC3(c4nc(C#N)c(N)o4)OC(C)(C)OC3C2O1 (stereo unspecified),-18.8%,-7.05%,-48%,-1.7%,-39.2%,-75%
CC(=O)C(CCC#N)(CCC#N)C(C)=O,-18.6%,-24.6%,-4.8%,-5.95%,-1.45%,-16.1%
C#CCOCC12C=CC(O1)C1C(=O)N(C)C(=O)C12 (stereo unspecified),-11.4% and 8.1%,33.5% and 38.6%,8.75% and -3.95%,7.65% and 36.2%,24.6% and 33.4%,-13.3% and 6.25%
CCN(CC)N=Nc1ccc(C(=O)O)cc1,9.55%,1.7%,-10.1%,-8.8%,5.85%,-2%
